Several values for one entry are separate records, joined by “and”; a condition that tells them apart may be missing. Equal values may be shown once. Results filed as inconclusive are left out. More than one record can exist for a structure, and the calls need not agree. Activity calls are given as the source filed them. Calls come from the whole dose curve.
Assay: Primary qHTS to identify inhibitors of SARS-CoV-2 cell entry (AID 1645846); note: nearly all actives have a fitted effect of over 45% in size
Settings: SARS-CoV-2 pseudovirus cell entry assay, luminescence; activity change, negative = inhibition: at 57.1 µM (top of the series) unless noted; series mostly up to 57.1 µM
Description: Assay Provider: Wei Zheng, Ph.D.
National Center for Advancing Translational Sciences, National Institute of Health, Rockville, MD.
SARS-CoV-2 spike protein, within the viral envelope, mediates viral attachment and infection of host cells. The SARS-CoV-2 spike protein specifically binds to the host receptor ACE2 (Angiotensin-converting enzyme 2). This interaction promotes endocytosis of the viral particle, additional events lead to viral-host cell membrane fusion and release of the viral contents, allowing viral replication.
While SARS-CoV-2 requires BSL-3 facilities for live virus work, pseudotyped partices (PP) that incorporate SARS-CoV-2 spike proteins without replication elements could facilitate studies on viral entry mechanisms in a BSL-2 setting. This PP cell entry assay could also enable screening of small molecule compound libraries in BSL-2 setting to identify inhibitors of SARS-CoV-2 cell entry.
PROTOCOL TABLE (format as described by Inglese J, Shamu CE and Guy RK. 2007)
SEQUENCE No. (e.g., 1, 2, 3, etc.); […] (e.g., Cells, Incubation, Reagent, etc.); VALUE and DESCRIPTION.
1. Cells. Seed 1500 HEK293-ACE2 cells (Expi293F with stable expression of human ACE2) in 2 uL/well media (DMEM, 10% FBS, 1x L-glutamine, 1x Pen/Strep, 1 ug/ml puromycin) in white 1536-well assay plates (Greiner #782073).
2. Incubation. Incubate at 37C with 5% CO2 overnight (~16 h).
3. Compounds. Dispense 23 nL/well compounds in DMSO via pin transfer.
4. Incubation. Incubate for 1 hr at 37C 5% CO2.
5. Reagent. Dispense 2 uL/well of SARS-CoV-2-S pseudotyped particles. [a] PPs are produced with murine leukemia virus pseudotyping. [b] SARS-CoV-2-S is Wuhan-Hu-1 sequence (BEI #NR-52420) with C-terminal 19 amino acid truncation.
6. Centrifuge. […]
7. Incubation. Incubate at for 48 hr at 37C 5% CO2
8. Centrifuge. Remove supernatant with gentle centrifugation using a Blue Washer (BlueCat Bio).
9. Reagent. Dispense 4 uL/well of Bright-Glo Luciferase detection reagent (Promega #E2620).
10. Incubation. Incubate for 5 min at room temperature.
11. Detection. Read luminescence signal (Viewlux plate reader, PerkinElmer). Data was normalized with wells containing SARS-CoV-2-S PP as 100%, and wells containing bald PP (no fusion protein) as 0%.
Potency is the fitted concentration of half-maximal effect.

Structure (SMILES) | Potency | activity change, negative = inhibition
C[C@@]12O[C@@H](C[C@]1(O)CO)n1c3ccccc3c3c4c(c5c6ccccc6n2c5c31)CNC4=O | 1.41 µM (active) | –
COc1ccc(N(C(=O)Oc2c(C)cccc2C)c2ccnc(Nc3ccc(N4CCN(C)CC4)cc3)n2)c(OC)c1 | inactive | –
CC(=O)Oc1ccccc1C(=O)O | inactive | –
CC(C)c1ccccc1Cc1cc(C(=O)Nc2ccc(S(=O)(=O)c3ccccc3C(C)(C)C)cc2)c(O)c(O)c1O | inactive | –
CN(C)NC(=O)CCC(=O)O | – | -24.7%
CCOC(=O)c1c(C(C#N)=CN)c2ccc(Cl)c(Cl)c2n1C | – | -10.2%
CCC(=O)O[C@@H]1C=C2CCC3C(CCC4(C)C3CC[C@@H]4OC(=O)CC)C2CC1 (stereo not given in full) | – | 4.26%
O=C1C(Cl)=C(NCCN2CCOCC2)C(=O)c2ncccc21 | 11.2 µM (active) | –
CC(C)[C@H](C(=O)Nc1ccc(C(=O)NO)cc1)c1ccccc1 | – | -95.5%
Cc1cc(SCc2sc(-c3ccc(C(F)(F)F)cc3)nc2C)ccc1OCC(=O)O | inactive | –
CC(Cc1ccc(O)cc1)NCC(O)c1cc(O)cc(O)c1 (stereo not given) | inactive | –
CCOC(=O)[C@@H](N)CCC(=O)N[C@@H](CSCc1ccccc1)C(=O)N[C@@H](C(=O)OCC)c1ccccc1 | – | 0.458%
O=C(NCC1CCOCC1)c1cnc(Nc2ccc(Cl)cc2Cl)nc1C(F)(F)F | – | -4.18%
O=C(Nc1cc(Cl)cc2c1[nH]c1cnccc12)c1cccnc1 | – | -24.6% [at 27.1 µM]
CCN(CC)CCn1c(=O)c(Cc2ccc(OC)cc2)nc2ccccc21 | – | -28.6%
CCN(c1ccccc1)c1cc(NC)[n+](C)c(C)n1 | – | 3.72%
CC1=C(/C=C/C(C)=C/C=C/C(C)=C/C(=O)O)C(C)(C)CCC1 | inactive | –
Nc1ccccc1NC(=O)c1ccc(CNc2nccc(-c3cccnc3)n2)cc1 | inactive | –
COc1cc(OC2CCN(C)CC2)ccc1Nc1ncc2c(n1)n(C1CCCC1)c(=O)n2C | 28.2 µM (active) | –
COc1ccccc1[C@H](c1cccc2ccccc12)[C@@](C)(C#N)C(=O)N1CCC(c2cccc(C(F)(F)F)c2)CC1 | – | -3.93%

Structure (SMILES) | Potency | activity change, negative = inhibition
CCN(CC)CCOc1ccc(Nc2ncc3cc(-c4c(Cl)cccc4Cl)c(=O)n(C)c3n2)cc1 | 3.16 µM (active) | –
CN(C)c1ccc(Nc2nc(N)n(C(=O)c3c(F)cccc3F)n2)cc1 | 12.6 µM (active) | –
CCOc1cc2ncc(C#N)c(Nc3ccc(OCc4ccccn4)c(Cl)c3)c2cc1NC(=O)/C=C/CN(C)C | 8.91 µM (active) and 2.51 µM (active) | –
C1Cc2[nH]nc(-c3nn[nH]n3)c2C1 | – | 4.96%
Cc1[nH]nc2ccc(-c3cncc(OC[C@@H](N)Cc4c[nH]c5ccccc45)c3)cc12 | – | -97.4%
O=C(O)CCc1ccc(NCc2cccc(Oc3ccccc3)c2)cc1 | – | -10.2%
Cc1c(C(=O)Nc2ccc(N3C[C@@H](C)O[C@@H](C)C3)nc2)cccc1-c1ccc(OC(F)(F)F)cc1 | inactive and 12.6 µM (active) | –
S=C(SSC(=S)N1CCCCC1)N1CCCCC1 | 1.12 µM (active) | –
CN(C)[C@@H]1C(=O)C(C(N)=O)=C(O)[C@@]2(O)C(=O)C3=C(O)c4c(O)cccc4[C@@](C)(O)[C@H]3[C@H](O)[C@@H]12 | inactive | -8.27%
NC(CO)C(=O)NNCc1ccc(O)c(O)c1O (stereo not given) | inactive | –
CN1[C@H]2CC(O)C[C@H]1[C@H]1O[C@H]12 (stereo not given in full) | – | 0.905%
C=CC(=O)Nc1cccc(Oc2nc(Nc3ccc(N4CCN(C)CC4)cc3OC)ncc2Cl)c1 | 31.6 µM (active) | –
O=C(O)CNC(=O)c1c(O)c2ccccc2n(Cc2ccccc2)c1=O | – | 2.25%
COc1cc2c(cc1OC)[C@@H]1C(=O)c3ccc4c(c3O[C@@H]1CO2)C=CC(C)(C)O4 | – | -98.6%
CC(C)c1ccc2c(c1)c(SC(C)(C)C)c(CC(C)(C)C(=O)O)n2Cc1ccc(Cl)cc1 | inactive | –
CCOC(=O)C(C)Oc1cccc2c(=O)n(CC(=O)Nc3ccc4c(c3)OCCO4)ccc12 (stereo not given) | – | -0.424%
CC(C)c1ccc(Cn2ccc3c4c(N)nc(NC5CC5)nc4ccc32)cc1 | – | -96.8%
Cc1cc(C(=O)NNCc2ccccc2)no1 | – | -26.2% [at 114 µM]
CN1C(=O)C(Cc2c[nH]c3ccccc23)NC1=S (stereo not given) | inactive | –

From PubChem BioAssay (NCATS)
